High-throughput results: PubChem, several laboratories
rCAG binder-1: r(CAG) repeat RNA binding | TO-PRO-1 dye displacement fluorescence | AID 651821 | inhibition, % at 3 µM | actives 1.3% (n = 370,000);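 active = inhibition above the plate cutoff, the mean of all test compounds on that plate plus 3 SD, cut at about 35% in these data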;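 also: higher means more dye released from RNA so lower well fluorescence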
MsrA inh: inhibitors of bovine MsrA; purified bovine MsrA, absorbance read-out; inhibition, % at 15.5 µM; actives 0.75% (n = 360,000); AID 651718; in the data active = inhibition above about 4.5%
NadD inh: NadD (S. aureus) enzyme inhibition; purified NadD enzyme, colorimetric absorbance read-out; inhibition, % at 20 µM; actives 0.78% (n = 360,000); AID 602399; in the data active = inhibition above about 26%
bovine MsrA act: bovine methionine sulfoxide reductase A activation. actives 0.3% (n = 360,000). purified bovine MsrA, absorbance read-out. AID 602163. activation, % at 10.6 µM; in the data active = activation above about 7.5%
rCAG binder conf: r(CAG) RNA repeat binding, confirmation; inhibition, % at 3 µM; AID 652065; actives 70% (n = 4,300); shares compounds with rCAG binder-1; TO-PRO-1 dye displacement fluorescence;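 active = inhibition above a per-plate cutoff, the mean inhibition of sample wells plus 3 SD, cut at about 35% in these data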;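 also: loss of TO-PRO-1 fluorescence as compound displaces dye from 1x1 AA loop RNA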
DNA CAG counter: DNA CAG dye complex inhibition counter-screen | shares compounds with rCAG binder-1 | d(CAG) DNA oligo TO-PRO-1 dye displacement, fluorescence | inhibition, % at 3 µM | actives 94% (n = 4,300);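 active = inhibition above its plate's cutoff, the mean test-well inhibition plus 3 SD, cut at about 4.8% in these data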;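 also: hits displace the dye from DNA and so lower well fluorescence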
DNA CAG DR: DNA CAG dye complex inhibition, dose response counter-screen. actives 20% (n = 250). shares compounds with rCAG binder-1. DNA CAG/GTC duplex TO-PRO-1 dye displacement fluorescence. IC50, µM. AID 686960; in the data active = IC50 below about 10 µM
dCAG TOPRO ctr: DNA CAG dye complex inhibition, late stage dose response; IC50, µM; actives 80% (n = 30); d(CAG) DNA duplex TO-PRO-1 dye displacement, fluorescence; shares compounds with rCAG binder-1; AID 720649
rCAG binder-2: molecules binding r(CAG) RNA repeats, late stage dose response; shares compounds with rCAG binder-1; actives 100% (n = 30); r(CAG) RNA TO-PRO-1 dye displacement, fluorescence; IC50, µM
A number is an active result; i = inactive; nt = not tested or not shown. Compounds with a hit are over-represented: about 2.7% of the library has one in this group of screens. Unless noted, no rule for the calls is given here.

SMILES	rCAG binder-1	MsrA inh	NadD inh	bovine MsrA act	rCAG binder conf	DNA CAG counter	others
CSC(=NS(=O)(=O)c1ccccc1)NNC(=O)c1c(-c2c(Cl)cccc2Cl)noc1C	34.8	i	i	i	i	i
O=[N+]([O-])c1cccnc1N1CCN(c2ccc(F)cc2)CC1	i	i	i	i	nt	nt
Cc1ccccc1NC(=O)C(C)OC(=O)C1CC(=O)N(Cc2ccco2)C1 (stereo unspecified)	i	i	i	i	nt	nt
C=CCN(C(=O)c1csnn1)C(C(=O)NC1CCCCC1)c1ccc(F)cc1 (stereo unspecified)	i	i	i	i	nt	nt
CNC(=O)NC(=O)C(C)Oc1ccccc1F (stereo unspecified)	i	i	i	i	nt	nt
CNC1(C(N)=O)CCNCC1	i	i	i	i	nt	nt
Cc1nc2c(C(=O)NCc3ccccc3Cl)c[nH]n2c(=O)c1Cl	80.6	i	i	i	58.0	20.8
Fc1ccc(-c2n[nH]c(=S)n2N=Cc2ccc(-c3ccccc3)cc2)cc1	44	nt	nt	nt	40	16
O=C(CCN1C(=O)/C(=C/c2ccco2)SC1=S)Nc1ccc(O)cc1C(=O)O	93	i	i	i	70	27	DNA CAG DR=7.3
Cc1ccc(N2CC(C(=O)OCC(=O)c3ccc(C)c([N+](=O)[O-])c3)CC2=O)cc1 (stereo unspecified)	i	i	i	i	nt	nt
CC(Cc1nnc(N)s1)c1ccccc1 (stereo unspecified)	i	i	i	i	nt	nt
N#C/C(=C\c1cccs1)C(=O)NCc1ccccc1	i	i	i	i	nt	nt
CCc1ccc(N=C2NC(=O)/C(=C/c3ccc(OCC(=O)O)cc3)S2)cc1	49	i	i	i	40	10
CCCOc1ccc(-c2csc3ncn(Cc4ccc(C(=O)O)cc4)c(=O)c23)cc1	51.3	i	i	i	39.6	11.1
CNc1ccc(Br)cc(C(=O)/C=C/c2ccc(OC)cc2)c1=O	42	i	i	i	40	15
O=C1NC(=O)C2(COC(c3cccc([N+](=O)[O-])c3)OC2)S1 (stereo unspecified)	i	i	i	i	nt	nt
c1coc(-c2ccc3nncn3c2)c1	47	i	i	i	46	18	DNA CAG DR=i
CC(C)(C)c1ccc(-c2c(C(=O)O)c(C(=O)O)c3n2CSC3)cc1	49	i	i	i	41	8.4
Cc1ccc(S(=O)(=O)NC(=O)C2(C)CCN2C(=O)CCc2ccc(Cl)cc2Cl)cc1 (stereo unspecified)	51.3	i	i	i	i	6.0
Cc1ccc(S(=O)(=O)NCC(=O)NCC(=O)N2CCC(C)CC2)cc1	i	i	i	i	nt	nt
CN(C)S(=O)(=O)c1ccc(/C(O)=C2/C(=O)C(=O)N(Cc3cccnc3)C2c2ccncc2)cc1 (stereo unspecified)	i	i	i	i	nt	nt
CCOC(=O)C1=CCC(c2ccc(CC)cc2)N(S(=O)(=O)c2ccc(C)cc2)C1 (stereo unspecified)	i	i	i	i	nt	nt
O=C(NC(c1ccc(-c2ccccc2)cc1)c1cnccn1)C1CCN(Cc2cccc(C(F)(F)F)c2)CC1 (stereo unspecified)	nt	nt	i	i	nt	nt
O=C(NC1CCNCC1)C1CC1	i	i	i	i	nt	nt
COc1ccc(Cl)cc1-n1c(=S)sc2c(=O)[nH]c(SCC(=O)NCC3CCCO3)nc21 (stereo unspecified)	41.1	i	i	i	i	6.6
SMILES	rCAG binder-1	MsrA inh	NadD inh	bovine MsrA act	rCAG binder conf	DNA CAG counter	others
Cc1ccc(NC(=O)CSc2ccc(-c3ccccn3)nn2)cc1F	i	i	i	i	nt	nt
Cc1ccc(NC(=O)CSc2sc3c(O)cc(=O)[nH]c3c2C#N)c(F)c1	45.5	i	i	i	i	11.2
CN(C(=O)CSc1n[nH]c(=O)[nH]c1=O)c1ccccc1	i	i	i	i	nt	nt
Cc1cc(C)c(C)c(S(=O)(=O)N2C(=S)NC(=O)C2C(C)C)c1C (stereo unspecified)	i	i	i	i	nt	nt
COc1ccc(C2c3ccc4ccccc4c3Oc3ncn(CCN(C)C)c(=N)c32)cc1 (stereo unspecified)	i	i	i	i	nt	nt
COc1cc(C2c3c([nH]c(=O)[nH]c3=O)Nc3ccc4ccccc4c32)cc(OC)c1OC (stereo unspecified)	42.4	i	i	i	i	10.2
CC(C)S(=O)(=O)C1=NSC2=NC(=O)/C(=C\c3ccc(-c4cccc(C(=O)O)c4)o3)C(=N)N21	72	i	i	i	74	29	DNA CAG DR=i;dCAG TOPRO ctr=1.3;rCAG binder-2=0.33
Oc1ccc2ccccc2c1C=Nn1c(-c2n[nH]c3c2CCC3)n[nH]c1=S	72	nt	nt	nt	60	22
C=CCNC(=O)c1onc(CSc2ccc(C(C)C)cc2)c1C(=O)O	37.8	i	i	i	i	i
Cc1ccc(-c2nc3ccccc3[nH]2)cc1NC(=O)c1ccc2c(c1)OCO2	i	i	i	i	nt	nt
CN1Cc2nnn(Cc3ccccc3)c2-c2cc(N3CCCC3)ccc2S1(=O)=O	i	nt	nt	nt	nt	nt
Cc1ccc(S(=O)(=O)NC(=O)C2(C)CCN2C(=O)Cc2ccc(C(C)(C)C)cc2)cc1 (stereo unspecified)	43	i	i	i	i	7.2
CC(C)(C)c1ccc(S(=O)(=O)NC(=O)C2(C)CCN2C(=O)Cc2cccc3ccccc23)cc1 (stereo unspecified)	71	i	i	i	62	25
CC1(C)CC(=O)C2=C(C1)OC1=C(C(=O)CC(C)(C)C1)C2c1cc([N+](=O)[O-])cc([N+](=O)[O-])c1O	52.6	i	i	i	64.1	24.2
O=C(COC(=O)c1ccccc1)Nc1ncc([N+](=O)[O-])s1	59.8	i	i	i	70.1	37.0
O=S(=O)(Nc1nnc(C2CCCCC2)s1)c1ccc(F)cc1	i	i	i	i	nt	nt
Fc1ccc(Nc2cncc(-c3ccsc3)c2)cc1Cl	i	i	i	i	nt	nt
c1ccc2oc(-c3ccc(Nc4nc(N5CCOCC5)nc(N5CCOCC5)n4)cc3)nc2c1	i	i	i	i	nt	nt
Cc1cc(/C=N/n2c(COc3ccccc3)nc3ccccc3c2=O)c(O)c([N+](=O)[O-])c1	65.5	i	i	i	62.6	26.7
Cc1[nH]c2ccccc2c1/C=N/NC(=O)c1cccc(S(=O)(=O)Nc2ccccc2Cl)c1	48	i	i	i	63	21
N=C1/C(=C\c2ccc(-c3cc(Cl)cc(Cl)c3)o2)C(=O)N=C2SC=C(c3ccccc3)N12	37	i	i	i	38	22
CCn1nc(C(C)C)cc1C(=O)N1CCCC(CO)(Cc2ccc(F)cc2F)C1 (stereo unspecified)	i	i	i	i	nt	nt
COc1ccc(NS(=O)(=O)c2cccc(C(=O)NNC(=O)c3cc(C)oc3C)c2)cc1	i	i	i	i	nt	nt
Cc1ccc2nc(-c3ccc(F)cc3)c(Cc3cccc(F)c3)n2c1	i	i	nt	nt	nt	nt
